Experimental data: the supplement of paper PMC6992640

tested on: WHIM2 (cells of a triple-negative basal-like breast cancer xenograft); experiment: cell viability of combination (% of vehicle); higher = less cytotoxic; conditions: 1 µM; 72 h; partner dose: 10 nM
Protocol: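 PDX cells were treated for 72 h with each drug at 1 µM plus afatinib (10 nM; 1 µM for WHIM30). Luciferase viability is expressed as percent of vehicle.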

SMILES	cell viability of combination
CCCCCCCCCCCCCCCC[n+]1ccccc1.[Cl-] [Cetylpyridinium Chloride] + CN(C)C/C=C/C(=O)Nc1cc2c(Nc3ccc(F)c(Cl)c3)ncnc2cc1O[C@H]1CCOC1 [Afatinib]	32.2
Cc1cc(C(C#N)c2ccc(Cl)cc2)c(Cl)cc1NC(=O)c1cc(I)cc(I)c1[O-].[Na+] (stereo not given) [Closantel Sodium] + CN(C)C/C=C/C(=O)Nc1cc2c(Nc3ccc(F)c(Cl)c3)ncnc2cc1O[C@H]1CCOC1 [Afatinib]	49.1
Cc1cc(C(C#N)c2ccc(Cl)cc2)c(Cl)cc1NC(=O)c1cc(I)cc(I)c1O (stereo not given) [Closantel] + CN(C)C/C=C/C(=O)Nc1cc2c(Nc3ccc(F)c(Cl)c3)ncnc2cc1O[C@H]1CCOC1 [Afatinib]	47
CCCCCCCCCCCCCCCC[N+](C)(C)C.[Br-] [Cetrimonium Bromide (CTAB)] + CN(C)C/C=C/C(=O)Nc1cc2c(Nc3ccc(F)c(Cl)c3)ncnc2cc1O[C@H]1CCOC1 [Afatinib]	38
CCCCCCCCCCCC[N+](C)(C)CCOc1ccccc1.[Br-] [Domiphen Bromide] + CN(C)C/C=C/C(=O)Nc1cc2c(Nc3ccc(F)c(Cl)c3)ncnc2cc1O[C@H]1CCOC1 [Afatinib]	41.6
